AmpC inh detg: blocks E. coli AmpC beta-lactamase in detergent assay; P00811; AID 485294; AmpC hydrolysis of nitrocefin, absorbance 480 nm, 0.01% Triton; Potency, µM (highest dose often 114 µM), for inactives: at the highest dose activity change, negative = inhibition, actives largely listed as inhibitors; hit rate 0.041% among 370,000;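 note: potency is the fitted concentration of half-maximal effect; 0% = no-compound wells and -100% = no-enzyme wells; nearly all actives have a fitted effect of over 25% in size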
Target sequence (P00811 whole entry, looked up): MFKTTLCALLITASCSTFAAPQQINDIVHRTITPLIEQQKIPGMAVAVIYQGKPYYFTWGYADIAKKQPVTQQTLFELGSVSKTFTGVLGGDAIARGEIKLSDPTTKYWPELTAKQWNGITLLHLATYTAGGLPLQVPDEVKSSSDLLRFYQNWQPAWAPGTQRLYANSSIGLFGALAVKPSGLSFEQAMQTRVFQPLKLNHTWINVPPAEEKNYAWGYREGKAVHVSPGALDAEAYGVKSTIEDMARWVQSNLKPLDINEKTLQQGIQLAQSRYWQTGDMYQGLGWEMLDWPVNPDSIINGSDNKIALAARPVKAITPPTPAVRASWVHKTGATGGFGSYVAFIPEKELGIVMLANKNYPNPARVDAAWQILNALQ
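20 mM phosphate pH 7.0 + 0.01% (detergent screen) or 0.0001% Triton X-100; 5.3 nM AmpC reagent; cpd preinc 15 min RT; nitrocefin (800 uM stock) to start; A480 q20 s × 4 min; Activity was normalised to no-enzyme and no-compound control wells.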
AmpC inh no detg: blocks E. coli AmpC beta-lactamase in detergent-free assay | AmpC nitrocefin hydrolysis, absorbance 480 nm, 0.0001% Triton | Potency, µM (top dose mostly 57.1 µM), for inactives: at the top dose activity change, negative = inhibition, most hits filed as inhibitors | hit rate 0.52% among 330,000;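 note: potency is the fitted concentration of half-maximal effect; plate controls were no compound for no effect and no enzyme for full effect; nearly all actives have a fitted effect of over 20% in size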
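20 mM phosphate pH 7.0 + 0.01% (detergent screen) or 0.0001% Triton X-100; 5.3 nM AmpC reagent; cpd preinc 15 min RT; nitrocefin (800 uM stock) to start; A480 q20 s × 4 min; Activity was normalised to no-enzyme and no-compound control wells.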
CHX counter: affects cycloheximide protein synthesis inhibition readout, counter-screen. cell reporter, cycloheximide protein synthesis inhibition counterscreen. hit rate 12% among 300,000. max response, %. AID 2314; in the data active = max response mostly above about 13%, no sharp cut-off; inactive = mostly below about 14%; note: read at 38.3 µM for the half of the compounds with a filed dose; 0% is about no effect
Shiga toxin inh: Shiga toxin inhibition | Vero cells, Shiga toxin protein synthesis inhibition reporter | inhibition, % at 38.7 µM | hit rate 9.2% among 290,000; in the data active = inhibition mostly above about 28%, no sharp cut-off; inactive = mostly below about 43%; note: 0% is about no effect
SARS PLP yeast: blocks SARS-CoV papain-like protease in a yeast assay | S. cerevisiae expressing SARS-CoV PLpro, growth rescue | AID 485353 | hit rate 0.19% among 330,000 | Potency, µM (titrated, usually from 32.9 µM), inactives show top-dose activity, positive = growth rescue, hits mostly activators; calls by dose curve; note: potency is the fitted concentration of half-maximal effect; 0% is about no effect; nearly all actives have a fitted effect of over 55% in size
AMA1 RON2 block: disrupts binding of P. falciparum AMA1 to RON2. AlphaScreen AMA1-biotinylated RON2 peptide binding. Potency, µM (highest dose often 58.2 µM), for the others: at the highest dose activity change, negative = inhibition, usual class: inhibitors. hit rate 0.2% among 360,000. AID 720542;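 note: potency is the fitted concentration of half-maximal effect; 0% = vehicle wells and -100% = peptide control; nearly all actives have a fitted effect of over 45% in size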
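AMA1 (3D7) with his tag at 25 nM final met compounds first, then biotinylated RON2 peptide at 25 nM; detection used donor plus acceptor beads, 10 µg/mL apiece, read by AlphaScreen after 30 min at room temperature.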
* = called active by the depositor; ? = inconclusive; / = not tested or not shown; + = active, no number. The entries come from a sample that favours hits as a whole. Unless noted, calls come from the whole dose curve; as a rule, active = well fitted curve in the direction sought with a large enough effect; inconclusive = small, poorly fitted or top-dose-only effect, or another doubt; inactive = no such curve, though single readings can be large; an effect the other way counts as inactive or inconclusive.

SMILES | AmpC inh detg | AmpC inh no detg | CHX counter | Shiga toxin inh | SARS PLP yeast | AMA1 RON2 block
Cc1ccc(/C=N/Nc2cc(C)nc(N3CCOCC3)n2)cc1 | 0.3% | 3.5% | -1.5 | 11.8 | -0.1% | -2.7%
Cc1ccc(O)c(/C=N/NC(=O)c2[nH]ncc2Br)c1 | -3.5% | -50.4% | 34.0* | 58.6* | -2.0% | 45.9%
COc1ccc(N2CCN(C(=O)c3c(C)oc4ncnc(N5CCCCC5)c34)CC2)cc1 | 3.7% | / | / | / | / | /
Cc1ccccc1-n1c(-c2csc3ccccc23)n[nH]c1=S | ? | -47.9% | 0.3 | 12.6 | -32.0% | 24.9%
CCOC(=O)c1c(NC(=O)C(C)Sc2cn(C)c3ccccc23)sc2c1CCC2 (stereo not given) | 5.4% | -15.7% | 3.7 | -6.3 | -4.3% | -15.4%
O=C(COc1ccccc1O)Nc1ccc(Cl)cc1 | -14.0% | -20.4% | 27.6* | 56.4* | -7.1% | -12.8%
O=C(NCc1ccncc1)Nc1ccc2c(c1)OCO2 | 6.4% | -11.7% | 25.6* | 40.5* | 0.6% | -17.6%
O=C(Nc1ccc(Br)cc1)N1CCCC(O)C1 (stereo not given) | 2.0% | 3.1% | 24.4* | 69.7 | 0.5% | 16.1%
CCOC(=O)C(=O)Cc1nc2ccccc2s1 | 11.3% | -38.7% | 11.8* | 28.8 | -3.2% | 56.3%
Nc1ccc2c(=O)[nH][nH]c(=O)c2c1 | / | / | / | / | / | -5.4%
Cc1ccc(NC(=O)Cn2c(=O)n(Cc3ccco3)c(=O)c3ccccc32)cc1 | 23.2% | / | / | / | / | /
Cc1cccc(Oc2cnn(C(C)(C)C)c(=O)c2Cl)c1 | ? | -20.2% | 0.7 | 25.1 | 7.1% | 15.1%
CCSc1nnc(NC(=O)Cc2ccc(OC)cc2)s1 | 3.2% | -12.4% | 16.9 | 6.4 | -6.0% | -9.3%
O=[N+]([O-])c1ccc(NC(=S)NCCc2ccc(F)cc2)cc1 | -1.6% | -30.9% | 3.0 | 13.0 | -86.7% | -3.9%
Cc1ccc(OS(=O)(=O)c2ccccc2)c(/C=N/N=C2\NC(=O)C(C)S2)c1 (stereo not given) | ? | -19.2% | 12.2* | 26.1 | -11.7% | 23.7%
COc1ccccc1OCCn1c(=O)sc2ccccc21 | -9.1% | -38.6% | 8.0 | 13.2 | -4.2% | 5.5%
O=C(Nc1ccc2oc(-c3ccc(F)cc3)nc2c1)c1ccccc1F | -10.8% | -24.9% | 29.4 | 39.1* | 4.8% | -2.5%
COc1cccc(-n2nnc(-c3nc(-c4cccs4)no3)c2N)c1 | 0.8% | / | / | / | / | /
O=C(c1ccc(N2CCOCC2)c([N+](=O)[O-])c1)N1CCN(Cc2ccccc2)CC1 | -5.3% | 116.9% | 6.8 | 23.1 | 3.2% | ?
COc1cc(/C=N/Nc2ccc3ccccc3c2)ccc1OC(=O)c1ccco1 | -0.3% | -37.9% | 28.8* | 40.8* | -26.0% | 1.6%
CCCN1CCC(=O)N([C@H](CSc2ccc(C)cc2)Cc2ccccc2)CC1 | 1.4% | 199.6% | -4.1 | -5.7 | 0.5% | -11.6%
O=C(c1cc(-c2ccc(O)cc2)on1)N1CCCCCC1 | -8.0% | -17.9% | 33.9* | 60.8* | -5.0% | -1.5%
O=C(N/N=C/c1ccc(COc2ccc(Br)cc2)o1)c1ccco1 | ? | -18.6% | 21.8 | + | -9.3% | 15.5%
COc1cccc(OCC(=O)NN=C2c3ccccc3-c3ccccc32)c1 | 0.9% | -25.0% | -2.7 | -12.3 | 5.6% | -28.6%
COc1ccc(OCC(=O)Nc2ccccc2O)cc1 | 1.7% | -22.4% | 35.8* | 75.4* | -18.1% | -9.0%
COc1cccc(NC(=O)c2ccccc2Oc2ccccc2)c1 | ? | -28.7% | -1.7 | 13.6 | -8.9% | 7.0%
COc1ccc(/C(C)=N/NC(=O)C2CC2)cc1 | -8.2% | -12.8% | 11.3 | 42.4* | 0.1% | 0.5%
CCOC(=O)c1cnc(SCc2nc(N)nc(Nc3ccc(F)cc3)n2)nc1N | -12.8% | -21.4% | 9.5* | 43.1 | 1.8% | 10.8%
COC(=O)c1sc(-c2ccc(Cl)cc2)cc1NC(=O)COCC(=O)O | -1.7% | 33.5% | -1.9 | 1.2 | 1.5% | -0.8%
CC(=O)Nc1cccc(NC(=O)CSc2nnc(NC(=O)c3ccco3)s2)c1 | -1.0% | -28.1% | -4.4 | -4.0 | -6.9% | 10.5%
